D3 antag: antagonists of human D3 dopamine receptor; P35462; D3R cells, DiscoveRx beta-arrestin luminescence, antagonist mode; active compounds read low; max response, negative = inhibition, %; 360,000 tested, 2.5% active; AID 652054; in the data active means max response below about -50%; inconclusive means no clear call, values can overlap the other calls; further: on the % scale 0 is the no-effect control and ±100 the full control effect
Target sequence (P35462 whole entry, looked up): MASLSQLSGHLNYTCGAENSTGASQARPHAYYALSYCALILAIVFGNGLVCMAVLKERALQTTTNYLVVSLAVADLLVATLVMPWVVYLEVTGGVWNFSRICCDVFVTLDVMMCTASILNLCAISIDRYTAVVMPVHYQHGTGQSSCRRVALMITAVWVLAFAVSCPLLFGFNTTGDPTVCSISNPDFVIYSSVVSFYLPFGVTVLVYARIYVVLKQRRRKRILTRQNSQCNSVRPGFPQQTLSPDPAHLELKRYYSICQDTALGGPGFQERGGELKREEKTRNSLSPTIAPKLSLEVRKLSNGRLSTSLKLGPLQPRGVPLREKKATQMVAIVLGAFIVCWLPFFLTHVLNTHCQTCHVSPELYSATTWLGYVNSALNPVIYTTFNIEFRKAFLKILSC
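Cells expressing the human receptor were seeded at 1500 cells/well, incubated overnight at 37 degrees C in 5% CO2, then exposed to library compounds with dopamine controls for 90 minutes at 37 degrees C before luminescent detection.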
DRD3 agonist: D3 dopamine receptor (human) agonism; D3R DiscoveRx beta-arrestin cells, luminescence, 90 min; P35462; max activation, %; AID 652048; 410,000 tested, 0.58% active; in the data active means max activation above about 30%; further: 0% is about no effect
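Cells at 1500/well, incubated overnight, then treated with pinned compounds (dopamine as control) for 90 min at 37 degrees C. DiscoveRx reagent added for 30 - 60 minutes at room temperature; luminescence read.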
KB-3-1 tox: KB-3-1 parental cell cytotoxicity; KB-3-1 viability, CellTiter-Glo ATP luminescence, 72 h; Potency, µM (doses to about 46.1 µM), actives largely listed as cytotoxic; 400,000 tested, 1.4% active; AID 1347075; further: potency means the concentration at half of the fitted maximal effect; on the % scale 0 is the no-effect control and ±100 the full control effect; nearly all actives have a fitted effect of over 60% in size
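Luminescent ATP read-out (CellTiter-Glo) measures survival of drug-naive KB-3-1 cells after 72 h compound exposure at 37 °C. Titration series was screened from lowest to highest concentration, with DMSO vehicle plates as background controls.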
KB-V1 cytotox: kills drug-selected multidrug resistant KB-V1 cells; KB-V1 MDR cells viability, CellTiter-Glo, 72 h; Potency, µM (doses to about 46.1 µM), hits mostly cytotoxic; 400,000 tested, 3.4% active; AID 1347076; further: potency means the concentration at half of the fitted maximal effect; on the % scale 0 is the no-effect control and ±100 the full control effect; nearly all actives have a fitted effect of over 60% in size
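Cells of the MDR subline KB-V1 are plated, dosed with compound at multiple concentrations, and incubated 72 h at 37 degrees C; CellTiter-Glo is then added and luminescence read after 10 min.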
MCF10A rereplic: DNA re-replication induction in MCF 10a cells. 350,000 tested, 2.9% active. AID 624296. Potency, µM (series often up to 46.1 µM), without a hit: top-dose activity, positive = re-replication, actives largely listed as activators. MCF 10A DNA re-replication, Hoechst nuclear intensity, 48 h; further: potency means the concentration at half of the fitted maximal effect; % of control where 0% means no effect; nearly all actives have a fitted effect of over 50% in size
SW480 rereplic: inducers of DNA re-replication in SW480 colon cancer cells; SW480 DNA re-replication, Hoechst DNA content imaging, 48 h; Potency, µM (titrated, usually from 46.1 µM), for the others: at the highest dose re-replication activation, usual class: activators; 340,000 tested, 1.8% active; further: potency means the concentration at half of the fitted maximal effect; % of control where 0% means no effect; nearly all actives have a fitted effect of over 55% in size
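Hoechst fluorescence of nuclei (405 nm excitation, 500-530 nm emission) measured by plate-scanning imager after 48 hr compound exposure at 37 C; re-replication scored as increased number of nuclei with elevated intensity.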
* hit, by the source's call; i = inactive; ? = inconclusive; nt = not tested or not shown; [ ] = remark or other dose. Rows were chosen to be rich in hits. Some 8.9% of all compounds tested hit in one or more screens of this group. Unless noted, the call rests on the fitted dose curve; in most records, active means well fitted curve in the direction sought with a large enough effect; inconclusive means small, poorly fitted or top-dose-only effect, or another doubt; inactive means no such curve, though single readings can be large; an effect the other way counts as inactive or inconclusive.

SMILES	D3 antag	DRD3 agonist	KB-3-1 tox	KB-V1 cytotox	MCF10A rereplic	SW480 rereplic
Cn1c(Cc2cccc3ccccc23)nnc1SCC(=O)N1CCN(c2ccccc2)CC1	-15	-2	i	15µM*	7%	12%
COc1ccc(N(C(=O)c2snc(C(N)=O)c2N)C(C(=O)NC2CCCC2)c2ccco2)cc1 (stereo not drawn)	3	4	i	i	?	20%
COc1ccc(C(NC(=O)COc2ccc(C#N)cc2)c2ccc(OC)cc2)cc1	nt	nt	i	i	nt	nt
COc1cccc(CN(C)Cc2cc(=O)oc3c(C)c(C)ccc23)c1	49	3	16µM*	i	13%	-10%
O=C(Nc1cccnc1)c1ccc(COc2cc(Cl)ccc2Cl)o1	?	-11	?	23µM*	?	4%
COc1ccc(S(=O)(=O)NC2CCCCCC2)cc1C(N)=O	1	1	i	i	8%	21%
COc1ccc(Cn2c(C(=O)O)c(CNCc3ccc(C)o3)c3ccc(OC)cc32)cc1	nt	-2	8.2µM*	i	nt	nt
O=C(CSc1nnnn1-c1ccc2c(c1)OCCO2)Nc1nc2c(s1)CCCC2	14	-5	i	16µM*	2%	-15%
Cc1ccc(CN2CCN(Cc3cccc4c3OCO4)CC2CCO)cc1 (stereo not drawn)	-94*	-28	i	i	-9%	-3%
CCOc1ccccc1OCCOc1ccccc1CC	-3	4	i	i	-1%	-2%
COc1ccccc1-n1ncc2c(=O)[nH]c(SCC(=O)Nc3cccc(F)c3)nc21	nt	9	nt	nt	nt	nt
COc1ccc(NC(=O)c2nc(S(=O)(=O)Cc3cccc(C)c3)ncc2Cl)c(OC)c1	-116*	-9	i	?	?	-5%
COc1ccc(C(=O)CC(=O)C(=O)NCCc2cccc(C)c2)cc1	-23	-11	i	?	18µM*	?
COc1cc(-c2cnc3c(NC=O)cc(-c4ccc(S(C)(=O)=O)cc4)cn23)cc(OC)c1OC	148	4	?	i	nt	nt
Cc1oc(=O)c(NC(=O)c2cccc(Cl)c2)cc1C(=O)c1ccccc1	-63*	-7	i	?	?	21µM*
CCOC(=O)c1ccc(NC(=O)c2c(NCc3cccc(OC)c3OC)sc3c2CCC3)cc1	nt	5	i	i	nt	nt
O=C(Cn1nc(-c2ccccc2)c2c(c1=O)CCCC2)Nc1ccc(F)c(Cl)c1	nt	-8	23µM*	?	nt	nt
C[C@@]12CCC=C[C@H]1[C@H](c1ccc3ccccc3c1)N(Cc1ccccc1)C2=O	0	-34	?	?	?	4%[9.22 µM]
Cc1ccc(N=C2NC(=O)/C(=C/c3cccn3C)S2)cc1C	-23	10	?	?	15µM*	?
O=c1oc2c(CN3CCOCC3)c(O)ccc2c2c1CCCC2	-24	-9	i	i	-1%	-4%[9.22 µM]
CCOC(=O)c1ccc(CN(Cc2ccccc2C)S(=O)(=O)c2ccc(C(C)(C)C)cc2)cc1	nt	-2	nt	nt	nt	nt
CCc1cc(C(=O)N2CCCC(C(=O)c3cccc4ccccc34)C2)n(C)n1 (stereo not drawn)	10	6	21µM*	5.2µM*	18%	-2%
Cn1nnc2c(N3CCN(c4ccccc4Cl)CC3)ncnc21	nt	-6	i	i	nt	nt
Cc1cc(NC(=O)CSc2nc(-c3ccco3)cc(C(F)(F)F)n2)no1	16	-9	0.82µM*	?	3.3µM*	0.73µM*
CN(CC(=O)Nc1ccc(Cl)cc1)C(=O)c1cccc(S(=O)(=O)NCc2ccccc2)c1	-64*	-31	nt	nt	15%	3%
SMILES	D3 antag	DRD3 agonist	KB-3-1 tox	KB-V1 cytotox	MCF10A rereplic	SW480 rereplic
CCc1nnc(NS(=O)(=O)c2ccc(NC(=S)NC(=O)c3ccccc3)cc2)s1	-29	1	i	i	4%	-3%
CC1OC(C(C)(C)C)Cc2[nH][nH]c(=O)c21 (stereo not drawn)	-10	2	i	?	nt	nt
CSCC[C@H](NC(=O)OC(C)(C)C)c1nnc(SCc2ccccc2)o1	-8	-6	?	9.2µM*	6%	6%
NC(=O)c1ccccc1OCC(=O)O	17	6	i	i	3%	-3%
CN(Cc1ccco1)c1ncnc2ccc(-c3ccc4c(ccn4C)c3)cc12	nt	nt	?	i	?	3.7µM*
Cc1cccc(NC(=O)C2CCCN(c3cnccn3)C2)c1 (stereo not drawn)	-3	-3	i	i	18µM*	?
Cc1cc(NC(=O)c2cccn2-c2nnc(N3CCCCC3)s2)ccc1Br	nt	-26	i	i	nt	nt
CCOCCCNC(=O)c1c(NC(=O)c2cc(=O)c3ccccc3o2)sc2c1CCC2	nt	-3	i	i	nt	nt
CCN1/C(=C/c2sc(-c3ccccc3C)c[n+]2C)Sc2ccccc21	2	8	0.41µM*	?	21µM*	?
COc1ccc(/C=C2\C=Cc3ccccc32)cc1OC	nt	nt	i	i	nt	nt
Cc1sc2ncn(CC(=O)Nc3ccc(F)cc3F)c(=O)c2c1S(=O)(=O)N1CCC(C)CC1	nt	-1	i	i	nt	nt
CCOC(=O)/C=C(\C)Sc1cc(O)c2ccccc2c1O	-55*	-16	i	i	?	17%
Cc1ccc(CNC(=O)CCS(=O)(=O)c2ccc3c(c2)CC(C)N3C(=O)C2CC2)cc1 (stereo not drawn)	8	-2	21µM*	i	10µM*	?
CCOc1ccc(NC(=O)C(=O)NCCc2csc(-c3ccc(F)cc3)n2)cc1	nt	-19	i	i	nt	nt
Nc1ccc2nc(-c3ccc(Cl)cc3)[nH]c2c1	-8	-7	18µM*	i	?	2%
COc1ccccc1Nc1nc(N)nc(CN2CCC(C)CC2)n1	-18	-14	i	i	1%	2%
CC1CN(Cc2ccccc2)C(=O)N(c2ccccc2)C1=O (stereo not drawn)	-12	-7	nt	nt	1%	0%
CCO[C@H]1OC(C(=O)NCc2nc3ccccc3[nH]2)=C[C@@H](C2CC2)[C@@H]1CCCO	?	-39	i	i	3.7µM*	3.3µM*
CCC1CN(C(=O)C2CCN(S(=O)(=O)c3c(C)noc3/C=C/c3ccccc3F)CC2)c2cc(Cl)ccc2O1 (stereo not drawn)	nt	7	nt	nt	nt	nt

Assay outcomes deposited in PubChem BioAssay by National Center for Advancing Translational Sciences (NCATS).
